Screening data deposited in PubChem by National Center for Advancing Translational Sciences (NCATS).
IP6K1 inhibitor: blocks human inositol hexakisphosphate kinase 1 | actives 0.81% (n = 140,000) | Q92551 | AID 1645851 | activity change, % (series mostly up to about 58 µM) | IP6K1 kinase, ADP-Glo luminescence, 2 h; hits give low values; in the data active = activity change below about -25%; note: % is set by controls: 0 for no effect and ±100 for the full control effect
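ADP-Glo luminescence measures ADP made by human IP6K1 during a 2 h RT reaction with ATP/IP6 (mix at 1.3 mM/130 uM); top library doses 57.5 and 19.1 uM final.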
KDM5B inhibitor: inhibitors of human KDM5B histone demethylase | Q9UGL1 | KDM5B demethylase, FDH-coupled NADH fluorescence (FDH is formaldehyde dehydrogenase) | Potency, µM (doses to about 57.7 µM), usual class: inhibitors | actives 2.6% (n = 220,000); active = well fitted inhibition curve with a large enough effect; inconclusive = small, poorly fitted or top-dose-only effect; inactive = no such curve, though single readings can be large or run the other way; note: potency is the fitted concentration of half-maximal effect; 0% is about no effect; nearly all actives have a fitted effect of over 70% in size
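Measured: NADH fluorescence change, 30 min, RT. System: KDM5BΔAP 200 nM final, H3K4me3 peptide, α-KG, Fe(II), ascorbate, NAD⁺ plus FDH, pH 7.5 HEPES. Compounds: titrated, 10 min pre-incubation with enzyme.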
Starred values were filed as active, the others as inactive; i = inactive; ? = inconclusive; . = no result shown; ! = not active in a repeat. In the library only some 2.7% were active in any assay of this set; here they are far more common.

SMILES | IP6K1 inhibitor | KDM5B inhibitor
COc1ccc(F)cc1Nc1cnc2ccc(N(C)Cc3cccnc3)nn12 | -21 | 32µM*
COc1cc(-c2nc(-c3c(C)noc3C)cc3c2cc(C)n3CCN(C)C)ccn1 | -8 | 32µM*
CCn1cc(S(=O)(=O)N2CCC(OCc3noc(C4CCCO4)n3)CC2)cn1 (stereo unspecified) | 2 | .
C=CCNC(=O)NC(=O)CN1CCCCC1 | . | i
CS(=O)(=O)N1CCCCC1CCNc1nccc(-c2cccnc2)n1 (stereo unspecified) | -1 | 32µM*
CCN1CCC(N2CCC3(CC2)NCCc2c3[nH]c3ccc(OC)cc23)CC1 | -1 | ?
Cc1ccc(/C=C(/C#N)c2nc3ccccc3[nH]2)cc1 | . | i
C[S+](=O)([O-])Nc1cccc(-c2nc(N3CCOCC3)cc3c2CN(CC2CC2)C3=O)c1 | 4 | 28µM*
FC(F)(F)c1cc(Nc2cnc3ccc(N4CCOCC4)nn23)ccc1Cl | -17 | 32µM*
Cc1ccc(N2CC(c3noc(-c4cc(F)cc(F)c4)n3)CC2=O)cc1 (stereo unspecified) | -1 | i
COC(=O)CNC(=O)C1CCCN1c1nc2ncccc2o1 (stereo unspecified) | -11 | ?
CC(C)C(=O)N1Cc2ccccc2CC2(CCCN(CC3CCNC3)C2)C1 (stereo unspecified) | 10 | 35µM*
O=C(c1ccncc1)N1CC2CCC(C1)N2Cc1ccc(-c2cccs2)cc1 | -2 | 79µM*
CCC(C(=O)NCc1nnc2ccc(-c3ccc(OC)cc3)nn12)c1ccccc1 (stereo unspecified) | 10 | 25µM*
CC1(COc2cccnc2)COc2ccc(C(=O)Nc3cccc(Cl)c3)cc2N1 (stereo unspecified) | -2 | 14µM*
CC(C)n1nc(C(=O)Nc2nc(-c3ccc4c(c3)OCCO4)cs2)c2ccccc2c1=O | . | i
Cn1ncc2c(C(=O)NCc3ccc(F)cc3)cc(-c3ccc(F)cc3)nc21 | 15 | .
COc1cccc2cc(S(=O)(=O)c3cccc(Cl)c3)c(=O)oc12 | . | i
Cn1ncc2c(C(=O)NC3CCCC3)cc(-c3ccc(Cl)nc3)nc21 | 14 | .
COc1ccc(-c2ccc3ncc(Nc4ccccc4F)n3n2)cc1OC | -17 | i
CCOCC1(C)COc2ccc(C(=O)Nc3ccccc3)cc2N1 (stereo unspecified) | -5 | ?
CN1[C@@H](CCC(=O)N2CCN(c3ccccn3)CC2)CNC(=O)[C@@H]2[C@H]1CCN2Cc1ccc(CO)o1 | 5 | 32µM*
NCc1ccc(-c2cccc(O)c2)cc1 | -13 | ?
COc1ccc(-c2cc3c(=O)n(CCNC(=O)c4ccsc4)ccn3n2)cc1 | -5 | 22µM*
COc1ccc(OC)c(S(=O)(=O)N2CCC(Oc3ccccc3-c3nc(C)no3)C2)c1 (stereo unspecified) | 13 | ?
SMILES | IP6K1 inhibitor | KDM5B inhibitor
O=C(O)CCCC(=O)N[C@H]1CO[C@H]2[C@@H]1OC[C@@H]2Nc1nccc(-c2ccc(-c3ccccc3)cc2)n1 | 7 | 32µM*
COCCN(Cc1ccccn1)C(=O)c1ccc2c(c1)ncn2C | 33 | i
N#Cc1ccc(/C=C/C(=O)c2ccc(N3CCOCC3)cc2)cc1 | . | i
CCOc1ccc(NS(=O)(=O)c2ccc3nc(-c4ccccc4)[nH]c3c2)cc1 | -22 | i
O=C(CSc1nnnn1-c1ccc(C(=O)O)cc1)Nc1cccc2ccccc12 | . | i
CC1=C[C@@H](CN(C)CCO)[C@H](C(C)C)C[C@H]1Cc1nnc(-c2ccc(N(C)C)cc2)o1 | -2 | ?
CC(C)NC(=O)C1CC(c2c(F)cccc2Cl)=NO1 (stereo unspecified) | . | i
CC(Sc1nc2ccccc2o1)c1nc2ccccc2c(=O)[nH]1 (stereo unspecified) | . | i
CC1(COc2ccccc2)COc2ccc(C(=O)Nc3ccc4[nH]ccc4c3)cc2N1 (stereo unspecified) | 3 | ?
CCOC(=O)c1c(NC(=O)COc2ccc(F)cc2)sc2c1CCC(C)C2 (stereo unspecified) | 26 | i
Cc1noc(-c2ccc3c(c2)OCO3)c1C(=O)NCCSCc1ccco1 | -11 | ?
O=Cc1ccc(-c2cccc(O)c2)cc1 | -18 | 13µM*
C=CCNC(=O)c1cnn2c1CN(C(=O)c1cccnc1)CC2 | 4 | i
COCCN1Cc2ccc(NCc3ccccc3)nc2C(C)(C(=O)Nc2cccnc2)C1 (stereo unspecified) | 3 | 32µM*
CN1C(=O)c2cccn2CC1C(=O)Nc1ccccc1 (stereo unspecified) | -6 | .
COc1ccc(C(=O)N2CCC3(C2)C(=NC2CCCC2)NC(=O)N3c2cccnc2)cc1 (stereo unspecified) | -10 | i
CCC1Oc2ccc(NC(=O)c3ccccc3Cl)cc2CN(Cc2ccccc2F)C1=O (stereo unspecified) | 22 | i
CC(C)COc1ccc(Br)cc1C(N)=O | . | i
CSc1ccc(-c2cccc(CN3CCC(NC(=O)Nc4ccc(Cl)cc4)CC3)c2)cc1 | -9 | .
COc1ccc(-c2cccc(C(=O)N3CCCC3)c2)nn1 | 10 | .
